# Measurements taken from PubChem BioAssay AID485317 (Broad Institute, 2010).
# Out of some 290,000 compounds screened, about 11,000 (3.8%) were called active.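 The calls were made as follows: active = mean replicate inhibition above about 79%, with every replicate also reaching it (limit read from the data); inconclusive = only one of the two criteria met; inactive = mean below limit and not every replicate reaching it.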 Many of the other results were omitted from the sample, so actives are more common in it than they were.
# Biological target: FAD-linked sulfhydryl oxidase ALR (Homo sapiens) (UniProt P55789)
# Sequence (P55789 whole entry, looked up): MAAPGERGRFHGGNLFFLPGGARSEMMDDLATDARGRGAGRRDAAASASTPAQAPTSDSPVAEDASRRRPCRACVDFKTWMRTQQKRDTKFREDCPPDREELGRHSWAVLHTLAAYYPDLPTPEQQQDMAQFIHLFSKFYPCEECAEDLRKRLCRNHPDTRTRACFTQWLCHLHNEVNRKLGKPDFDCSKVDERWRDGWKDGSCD
# Assay: inhibitors of human ALR sulfhydryl oxidase, primary screen, biochemical, H2O2 detection, HRP-luminol luminescence, single point (AID 485317)
# Settings: purified ALR, DTT oxidation, hits give high values, concentration not given here
row,Structure (SMILES),inhibition
1,COc1cc(/C=C(\C#N)C(=O)Nc2ccc3ccccc3c2)c([N+](=O)[O-])cc1OC,-17.7% (inactive)
2,CCCc1ccc(C(=O)COC(=O)CN2C(=O)NC3(CCCCC3C)C2=O)cc1 (configuration not stated),-2.13% (inactive)
3,Oc1ccccc1N1CCN(C(=S)NCc2ccccc2)CC1,96.4% (active)
4,Cc1ccc(Nc2nnc(SCc3ccccc3)s2)cc1,-12.9% (inactive)
5,CC(C)(C)OC(=O)CNC(=O)c1[nH]cnc1C(=O)N[C@@H](CCCCN)C(=O)OC(C)(C)C,2.52% (inactive)
6,CCc1cc(-c2n[nH]c(=S)n2CC(C)C)cs1,94.7% (active)
7,O=C1CCCC(O)=C1N=Nc1ccc(S(=O)(=O)N2CCOCC2)cc1,-10.4% (inactive)
8,N#Cc1c(-c2ccccc2)nc(SCc2ccc([N+](=O)[O-])cc2)[nH]c1=O,99.5% (active)
9,CC(=O)c1nn(-c2ccc(C)cc2)cc1C(=O)c1cccc(Br)c1,-13.6% (inactive)
10,Cc1ccc(-n2c(-c3ccc(Cl)cc3)n[nH]c2=S)cc1,-1.26% (inactive)
11,Cc1ccc(C)c(-c2nnc(NC(=O)CS(=O)(=O)c3ccccc3)o2)c1,1.8% (inactive)
12,COc1ccc(-c2n[nH]c(C)c2-c2ccc(OC)c(OC)c2)c(O)c1,25.6% (inactive)
13,COc1ccc(-c2nc3cnccn3c2NC2CCCCC2)cc1-c1cccc(Cl)c1,3.7% (inactive)
14,CC(=NCc1ccco1)c1c(C(F)(F)F)[nH]n(-c2nc3ccccc3s2)c1=O,92.1% (active)
15,COc1ccc(NC(=O)/C(Cl)=C(/Cl)S(=O)Cc2ccc(C)cc2)cn1 (configuration not stated),99.1% (active)
16,CCn1c(CNS(=O)(=O)c2ccc(Cl)cc2)n[nH]c1=S,21.4% (inactive)
17,Cc1ccc(NNC(=O)c2c(F)cccc2Cl)cc1Cl,98.7% (active)
18,COc1ccccc1NS(=O)(=O)c1ccc(C(=O)N2CCN(c3ccccc3O)CC2)cc1,30.3% (inactive)
19,COc1ccc(C2CC(c3cccs3)=NN2c2ccc(F)cc2)cc1OC (configuration not stated),-1.9% (inactive)

row,Structure (SMILES),inhibition
1,O=C(Nn1cnnc1)c1ccc([N+](=O)[O-])cc1,-3.87% (inactive)
2,COc1ccc(OCCNC(=O)c2cc(C3CC3)nc3c2cnn3C(C)C)cc1,-7.42% (inactive)
3,CC(C)c1nc(SCC(=O)Nc2cccc(C(=O)O)c2)c2c3c(sc2n1)CCCC3,98.2% (active)
4,Cc1ccc2nc(SCC(=O)N3CC(C)OC(C)C3)nc(=O)n2c1 (configuration not stated),-0.878% (inactive)
5,O=C(NCCCN1CCOCC1)c1ccccc1NS(=O)(=O)c1ccc(Br)cc1,-9.12% (inactive)
6,CCCC(=O)NC(C)C(c1cccs1)N1CCN(c2ccccc2)CC1 (configuration not stated),97.6% (active)
7,CCOC(=O)c1c(N)nn(C(=O)c2ccccc2)c1-c1ccccc1,3.16% (inactive)
8,CC(C)Nc1nnc(SCC(=O)/C=C2\N(C)c3ccccc3C2(C)C)s1,-3.17% (inactive)
9,Cc1cccc(NC(=O)CSc2nc3[nH]ncc3c(=O)[nH]2)c1,1.74% (inactive)
10,CCCCn1c(N)c(N(CC(C)C)C(=O)CSc2ccc([N+](=O)[O-])cc2)c(=O)[nH]c1=O,-3.66% (inactive)
11,COc1cccc(OC)c1C(=O)Nc1ccc(N2CCCCC2)cc1,86% (active)
12,CCc1ccc(/C=C2\SC(N3CCOCC3)=NC2=O)cc1,-8.77% (inactive)
13,CCNC(=S)N(CCc1c(C)[nH]c2ccc(C)cc12)Cc1ccco1,69.2% (inactive)
14,Cc1ccc(SC(CC(=O)c2ccc(C(C)(C)C)cc2)C(=O)O)cc1 (configuration not stated),97.7% (active)
15,COc1ccc(C(=O)NCC(=O)N/N=C/c2ccc([N+](=O)[O-])o2)cc1OC,-60.3% (inactive)
16,CCOC(=O)c1sc2nc(C)[nH]c(=O)c2c1C,-7.28% (inactive)
17,COc1cc(OC)cc(-c2nc3nc(C)c(CCC(=O)NCc4ccco4)c(C)n3n2)c1,0.656% (inactive)
18,NC(=O)Nc1ccc(C(=O)OCC(=O)NC2CCCc3ccccc32)cc1 (configuration not stated),-2.38% (inactive)
19,C=CC[C@H](CC(=O)N(CCO)Cc1ccccc1)C(=O)N[C@@H](COC(=O)[C@@H](CC=C)Cc1ccc(F)cc1)Cc1ccccc1,-4.83% (inactive)

row,Structure (SMILES),inhibition
1,CCC(C)c1ccc(NC(=O)COC(=O)C2CCCC2)cc1 (configuration not stated),0.804% (inactive)
2,O=C(O)c1n[nH]nc1-c1ccccc1,-0.621% (inactive)
3,COc1cccc(NC(=O)CN2CCN(CC(=O)Nc3ccccc3Cl)CC2)c1,-2.36% (inactive)
4,COc1ccc(-c2csc(Nc3ccccn3)n2)cc1,32.2% (inactive)
5,COc1cc(C=O)c(Br)cc1OCC(=O)NCc1ccccc1,-3.31% (inactive)
6,COc1ccc(S(=O)(=O)N2CCCCC2)cc1NC(=O)COc1ccccc1,-4.75% (inactive)
7,CCOC(=O)Cc1csc(NC(=O)COc2ccc3c(C)cc(=O)oc3c2)n1,-3.23% (inactive)
8,CC1(NC(=O)CCS(=O)(=O)c2ccc(Cl)cc2)CCS(=O)(=O)C1 (configuration not stated),-4.01% (inactive)
9,COc1ccc(/C=C/C(=O)c2ccc(NS(=O)(=O)c3ccc(C)cc3)cc2)cc1O,82.9% (active)
10,O=C(/C=C/Sc1ncn[nH]1)c1ccc(Cl)cc1,98.6% (active)
11,CCn1nc(C(=O)NNS(=O)(=O)c2cc(/C=C/C(=O)O)cc(OC)c2OC)c2ccccc2c1=O,4% (inactive)
12,CCCn1c(C2CCCN2c2nc(-c3ccc(OC)cc3)cs2)nc2ccccc21 (configuration not stated),-0.584% (inactive)
13,CCOC(=O)c1c(-c2ccccc2)oc2cc(Br)c(O)cc12,13.2% (inactive)
14,NCCN1CCN2C(=O)CN(C(=O)c3ccccc3)CC12 (configuration not stated),1.22% (inactive)
15,COc1ccccc1NC(=O)CC(NCCN(C)C)C(=O)O (configuration not stated),-8.47% (inactive)
16,O=C1COc2ccc(C(=O)CSc3ccc(Br)cc3)cc2N1,-4.57% (inactive)
17,CCOc1ccccc1NC(=O)Cc1cccs1,-14.8% (inactive)
18,Cc1cccc(N2CCN(C(c3ccccc3)c3nnnn3CC3CCCO3)CC2)c1C (configuration not stated),-2.29% (inactive)
19,COc1cc(/C=C/C(=O)OCC(=O)c2ccccc2)cc(OC)c1OC,3.07% (inactive)
